The nature of experiment [1]: E. coli DRC41 culture turbidity changes, primary screen, E. coli filamentation inducer project, strain DRC41, OD650, 48 h (AID 1152).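 Note: E. coli MC1000 strain DRC41 lacking acrAB efflux pump and sulA.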 Particulars: E. coli DRC41 (acrAB sulA), higher = more signal, called active from +8 up or from −8 down.
The nature of experiment [2]: small-molecule binders of probe aLefty1, primary screen, biochemical, small-molecule microarray, 635/667 nm fluorescence (AID 1153).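 Note: score merges spot fluorescence with signal-to-noise ratio from the scanned slide images.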 The conditions noted are these: higher = more signal.
Experiment [3] in a line: PSAC antagonists in infected red cells, primary screen, cell-based, P. falciparum Indochina, OD700, 1 h (AID 1154). The conditions noted are these: P. falciparum Indochina infected RBC osmotic lysis, higher = more signal, called active from +8 up or from −8 down.
Experiment [4] can be described thus: PSAC antagonists in infected red cells, primary screen, cell-based, P. falciparum Indochina, OD700, 2 h (AID 1155).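 Note: lysis reports solute entry through the parasite surface anion channel PSAC; channel blockers reduce lysis of infected cells.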 Particulars: P. falciparum Indochina infected erythrocytes, osmotic lysis OD700; higher = more signal, called active from +8 up or from −8 down.
The nature of experiment [5]: osmotic lysis modulators in infected erythrocytes, primary screen, PSAC antagonist project, cell-based, P. falciparum Indochina, OD700, 3 h (AID 1156). Particulars: higher = more signal, called active from +8 up or from −8 down.
The nature of experiment [6]: PSAC antagonists in infected red cells, primary screen, cell-based, P. falciparum Indochina, OD700, 18 h (AID 1157). The conditions noted are these: P. falciparum Indochina infected erythrocytes, osmotic lysis OD700, 18 h; higher = more signal, called active from +8 up or from −8 down.
Experiment [7] in a line: modulators of S6 phosphorylation in cells, primary screen, cell-based, A549, cytoblot, luminescence, serum-stimulated (AID 1158).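 Note: serum-stimulated A549 lung adenocarcinoma cells; signal is phosphorylated S6 detected by cytoblot immunostaining with HRP secondary.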 Particulars: A549 phospho-S6 cytoblot, 5 h, higher = more signal.
The target of experiment [8] is NADPH oxidase 2 (Homo sapiens) (UniProt P04839). Put plainly: NOX2-dependent H2O2 signal modulators, primary screen, NOX inhibitor project, cell-based, HEK293-NOX2, PMA-stimulated, Amplex Red fluorescence (AID 1159). Note: test concentration not given here. Particulars: 45 min, higher = more signal, called active from +8 up or from −8 down.
NADPH oxidase 2 (Homo sapiens), sequence (P04839 whole entry, looked up): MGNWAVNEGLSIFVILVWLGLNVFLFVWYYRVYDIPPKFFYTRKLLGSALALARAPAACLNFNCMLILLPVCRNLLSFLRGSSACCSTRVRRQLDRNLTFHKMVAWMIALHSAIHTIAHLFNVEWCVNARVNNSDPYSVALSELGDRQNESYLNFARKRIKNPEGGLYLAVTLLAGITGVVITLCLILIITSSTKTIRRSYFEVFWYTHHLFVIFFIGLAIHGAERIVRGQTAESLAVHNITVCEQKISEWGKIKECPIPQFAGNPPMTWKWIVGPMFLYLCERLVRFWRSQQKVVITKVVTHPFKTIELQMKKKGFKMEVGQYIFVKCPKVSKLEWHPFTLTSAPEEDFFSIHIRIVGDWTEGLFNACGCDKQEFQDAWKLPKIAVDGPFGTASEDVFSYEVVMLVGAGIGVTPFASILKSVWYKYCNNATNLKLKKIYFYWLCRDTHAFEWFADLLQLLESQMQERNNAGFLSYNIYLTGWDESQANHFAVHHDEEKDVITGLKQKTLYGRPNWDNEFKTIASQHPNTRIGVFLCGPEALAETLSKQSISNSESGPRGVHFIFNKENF
Experiment [9] concerns the target NADPH oxidase 4 (Homo sapiens) (UniProt Q9NPH5). Put plainly: NOX4-dependent H2O2 signal modulators, primary screen, NOX inhibitor project, cell-based, HEK293-NOX4, tetracycline-induced, Amplex Red fluorescence (AID 1160). The conditions noted are these: 45 min, higher = more signal, called active from +8 up or from −8 down.
Experiment [10] has as its target NADPH oxidase 5 (Homo sapiens) (UniProt Q96PH1). Put plainly: NOX5-dependent H2O2 signal modulators, primary screen, NOX inhibitor project, cell-based, HEK293-NOX5, Amplex Red fluorescence (AID 1161). The conditions noted are these: HEK293-NOX5, ionomycin, 45 min, higher = more signal.
Experiment [11] can be described thus: A549 cell viability effects, profiling panel, calcein-AM fluorescence, 48 h, basal (AID 1162). Note: test concentration not given here. The conditions noted are these: higher = more signal.
The nature of experiment [12]: adipocyte viability effects, profiling panel, cell-based, 3T3-L1 adipocytes, calcein-AM fluorescence, 48 h, basal (AID 1163). Note: test concentration not given here. The conditions noted are these: 3T3-L1 adipocytes viability, higher = more signal.
A short description of experiment [13]: HepG2 cell viability effects, profiling panel, calcein-AM fluorescence, 48 h, basal (AID 1164). Note: test concentration not given here. Particulars: higher = more signal.
Experiment [14] is described as follows: MM1S cell viability effects, profiling panel, calcein-AM fluorescence, 48 h, basal (AID 1165).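 Note: viability of MM1S multiple myeloma cells under basal unstimulated conditions; test concentration not given here.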 Particulars: higher = more signal.
A short description of experiment [15]: basal RPMI8226 viability, no added stimulus, profiling panel, cell-based, calcein-AM fluorescence, 48 h, PK04 Diversity Set (AID 1166).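 Note: cells grown under basal conditions without added stimulus; test concentration not given here.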 The conditions noted are these: RPMI8226 myeloma viability, higher = more signal.
The nature of experiment [16]: basal HepG2 mitochondrial membrane potential changes, profiling panel, cell-based, JC-1 fluorescence, 24 h, 100 nL compound (AID 1167). Note: test concentration not given here. The conditions noted are these: higher = more signal.
Experiment [17] can be described thus: basal 3T3-L1 adipocyte mitochondrial potential changes, profiling panel, cell-based, JC-1 fluorescence, 3T3-L1 adipocytes, 24 h, 100 nL compound (AID 1168). Note: test concentration not given here. The conditions noted are these: JC-1 mitochondrial fluorescence, higher = more signal, called active from +8 up or from −8 down.
A short description of experiment [18]: basal RPMI8226 mitochondrial membrane potential changes, profiling panel, cell-based, JC-1 fluorescence, 24 h, 100 nL compound (AID 1169). Note: test concentration not given here. Particulars: RPMI8226 myeloma, JC-1 mitochondrial potential fluorescence, higher = more signal.
Experiment [19] in a line: basal MM1S mitochondrial membrane potential changes, profiling panel, cell-based, JC-1 fluorescence, 24 h, 100 nL compound (AID 1170). Note: test concentration not given here. Particulars: higher = more signal.
Experiment [20] can be described thus: A549 lung cancer cell viability effects, profiling panel, resazurin fluorescence, 24 h, PK04 Diversity Set (AID 1171). Note: test concentration not given here. Particulars: higher = more signal, called active from +8 up or from −8 down. (Resazurin is reduced to fluorescent resorufin, in cell work by metabolically active cells.)

Activity calls are given as the source filed them.

NADPH oxidase 5 (Homo sapiens), sequence (Q96PH1 whole entry, looked up): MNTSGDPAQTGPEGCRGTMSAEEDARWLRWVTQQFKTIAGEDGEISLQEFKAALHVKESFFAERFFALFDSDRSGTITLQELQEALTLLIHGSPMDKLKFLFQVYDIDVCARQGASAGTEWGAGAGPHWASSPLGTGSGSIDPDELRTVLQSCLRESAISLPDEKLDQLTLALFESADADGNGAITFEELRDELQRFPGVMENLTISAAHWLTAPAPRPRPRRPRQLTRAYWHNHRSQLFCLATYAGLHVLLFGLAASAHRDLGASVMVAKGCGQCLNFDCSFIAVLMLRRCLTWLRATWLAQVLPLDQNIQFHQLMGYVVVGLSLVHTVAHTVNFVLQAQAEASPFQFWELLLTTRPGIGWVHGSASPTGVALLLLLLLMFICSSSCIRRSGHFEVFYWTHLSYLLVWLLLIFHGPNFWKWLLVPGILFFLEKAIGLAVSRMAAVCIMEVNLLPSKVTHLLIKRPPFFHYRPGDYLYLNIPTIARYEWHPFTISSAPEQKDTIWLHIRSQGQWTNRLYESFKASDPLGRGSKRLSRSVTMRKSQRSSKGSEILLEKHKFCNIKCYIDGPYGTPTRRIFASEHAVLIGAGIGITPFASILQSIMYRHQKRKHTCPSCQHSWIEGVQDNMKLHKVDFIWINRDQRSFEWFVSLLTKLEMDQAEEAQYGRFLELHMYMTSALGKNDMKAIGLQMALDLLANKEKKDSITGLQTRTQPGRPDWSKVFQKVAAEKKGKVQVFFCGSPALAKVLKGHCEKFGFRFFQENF
NADPH oxidase 4 (Homo sapiens), sequence (Q9NPH5 whole entry, looked up): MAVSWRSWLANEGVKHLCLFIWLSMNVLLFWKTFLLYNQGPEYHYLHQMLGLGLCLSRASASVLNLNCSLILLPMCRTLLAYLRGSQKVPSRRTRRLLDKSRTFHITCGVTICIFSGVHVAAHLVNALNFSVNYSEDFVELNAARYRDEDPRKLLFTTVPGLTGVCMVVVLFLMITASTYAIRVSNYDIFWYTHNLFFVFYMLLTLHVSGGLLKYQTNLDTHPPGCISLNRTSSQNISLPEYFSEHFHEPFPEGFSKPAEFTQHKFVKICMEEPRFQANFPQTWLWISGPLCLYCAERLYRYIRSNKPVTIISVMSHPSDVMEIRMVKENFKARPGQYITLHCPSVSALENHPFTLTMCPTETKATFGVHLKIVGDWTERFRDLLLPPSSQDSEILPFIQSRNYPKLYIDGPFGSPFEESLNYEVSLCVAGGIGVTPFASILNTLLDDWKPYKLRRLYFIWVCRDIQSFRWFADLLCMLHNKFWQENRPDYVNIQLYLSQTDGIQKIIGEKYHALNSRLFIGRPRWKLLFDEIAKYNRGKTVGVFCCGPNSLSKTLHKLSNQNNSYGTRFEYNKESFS

In the case of `COC(=O)CC=C[C@@H](C)[C@@H](C=NO[C@@H]1O[C@H](COC(C)=O)[C@@H](OC(C)=O)[C@H](OC(C)=O)[C@H]1OC(C)=O)NS(=O)(=O)c1ccc(C)cc1`, the z-score in experiment [1] was -0.673 (inactive); in experiment [3], 0.683 (inactive); in experiment [4], 0.54 (inactive); in experiment [5] it was 1.1 (inactive); in experiment [6] it was 0.294 (inactive); in [7], -0.448. Moreover, the z-score is 0.837 (inactive) in experiment [8]; 0.968 (inactive) in experiment [9]; 0.569 in experiment [10]; -0.4 in experiment [11]; -0.387 in experiment [12]; -0.416 in experiment [13]. For the same molecule, the z-score in experiment [14] is 0.27; in experiment [15], -1.81; in experiment [16], -0.365; in [17], -1.39 (inactive); in experiment [18], -0.736; in experiment [19], 0.049. For the same molecule, the z-score in experiment [20] was -0.251 (inactive). The same molecule had a composite z-score in [2] of -0.397.

Turning to `CCN1C(=O)[C@@H]2[C@H]3C(=CC[C@@H]2C1=O)C1(OCCCO1)[C@H]1O[C@H]1[C@H]3O`, the z-score was -0.721 (inactive) in experiment [1]; 27.2 (active) in [3]; 12.1 (active) in experiment [4]; 1.38 (inactive) in [5]; 1.18 (inactive) in [6]; -0.295 in [7]. Moreover, the z-score in [8] was 0.104 (inactive); in experiment [9] it was -5.5 (inactive); in experiment [10] it was -5.86; in experiment [11], -4.56; in experiment [12], -1.03; in experiment [13], -4.61. In addition, the z-score in [14] is -3.56; in experiment [15] it was -3.24; in experiment [16], -3.62; in experiment [17], -5.63 (inactive); in [18], -1.04; in [19], -3.04. In experiment [20], the z-score was -3.14 (inactive). The same molecule displayed a composite z-score in experiment [2] of 0.167.

As for `CC(C)CON=C1C[C@@H](O)[C@@H](O)[C@@H]2[C@@H]3C(=O)N(C[C@@H]4CCCO4)C(=O)[C@@H]3CC[C@@H]12`, the z-score in experiment [1] was 0.93 (inactive); in experiment [3], -0.441 (inactive); in experiment [4], -0.379 (inactive); in experiment [5], -0.611 (inactive); in [6], -0.21 (inactive); in experiment [7], 0.324. Moreover, the z-score in [8] was 0.957 (inactive); in [9] it was 0.816 (inactive); in experiment [10], -0.0365; in experiment [11] it was 0.18; in experiment [12], -0.149; in [13], -0.622. Also, the z-score is -0.61 in experiment [14]; -0.923 in experiment [15]; -0.49 in experiment [16]; 0.977 (inactive) in experiment [17]; -0.258 in experiment [18]; -0.0595 in experiment [19]. In addition, the z-score in experiment [20] was 0.266 (inactive). Moreover, the composite z-score in experiment [2] was -0.0501.

Regarding `CCOC(=O)NN=C1C[C@@H](O)[C@@H](O)[C@@H]2[C@@H]3C(=O)N([C@@H](C)c4ccccc4)C(=O)[C@@H]3CC[C@@H]12`, the z-score was -0.0718 (inactive) in [1]; -0.308 (inactive) in experiment [3]; 0.0095 (inactive) in [4]; -0.611 (inactive) in [5]; -0.0871 (inactive) in [6]; -0.25 in experiment [7]. Moreover, the z-score in [8] was -0.819 (inactive); in [9] it was 0.589 (inactive); in experiment [10], -0.143; in experiment [11], 0.0669; in [12], -1.33; in [13] it was -0.624. Besides, the z-score was 0.372 in [14]; -0.112 in [15]; -0.369 in experiment [16]; -0.878 (inactive) in [17]; -0.92 in [18]; -0.834 in experiment [19]. For the same molecule, in [20], the z-score is 0.4 (inactive). Moreover, the composite z-score in [2] was -0.0523.

The record behind these values is PubChem BioAssay.
